# Assay outcomes as filed in PubChem BioAssay.
# Rows were chosen to be rich in hits. Some 4.1% of all compounds tested hit in one or more screens of this group.
# EBV LMP1 NFkB = EBV LMP1-driven NF-kappaB luciferase reporter inhibitors, primary screen, cell-based, luminescence, single point; LMP1-induced NF-kappaB luciferase reporter cells; inhibition, % at 12.5 µM; hit rate 0.69% among 350,000; in the data active = inhibition above about 41%;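 also: 0% = neutral control wells and 100% = reference inhibitor control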
# TRPM1 prom inh = inhibitors of MITF-dependent TRPM1 promoter reporter, primary screen, cell-based, SK-MEL-5, single point, luciferase. SK-MEL-5 TRPM1 promoter luciferase, 24 h. inhibition, % at 12.5 µM. hit rate 0.83% among 330,000;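 active = mean inhibition across replicates of 60% or more, whatever share of single replicates reaches that level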
# Peg3 prom inh = Peg3 promoter-driven luciferase inhibitors, primary screen, cell-based, HeLa, luciferase luminescence; HeLa PEG-Prom luciferase reporter, overnight; inhibition, % at 20 µM; hit rate 1.7% among 360,000;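 active = inhibition of at least 50% at 20 µM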
# TROY signal inh = inhibitors of TROY-driven NF-kB signaling, primary screen, Q293 LMP1-TROYcd cells, NF-kB luciferase, uHTS. Q293 LMP1-TROYcd NF-kB luciferase reporter, 4 h. hit rate 0.98% among 360,000. AID 1347056, 2019. inhibition, % at 10 µM;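 active = compounds whose plate-normalised and pattern-corrected inhibition of the luciferase reporter signal at the single screening dose is 50% or more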
# TWEAK-Fn14 inh = inhibitors of TWEAK-Fn14 signaling, primary screen, luciferase reporter cells, uHTS | TWEAK-stimulated Fn14 reporter cells, luciferase luminescence, 8 h | inhibition, % at 10 µM | hit rate 2% among 360,000; in the data active = inhibition above about 50%
# Shn3 inh set2 = reduction of Shn3 3'UTR firefly luciferase signal, primary screen, Schnurri-3 inhibitor project, cell-based, Clone20 osteoblasts, set 2; Clone20 osteoblast Shn3 3'UTR firefly luciferase, 24 h; inhibition, % at 12.5 µM; hit rate 0.52% among 360,000;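 active = mean inhibition of at least 75% with every replicate also reaching 75%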;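 also: 0% = median of neutral control wells and 100% = pilot-screen positive control compound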
# An asterisk follows results filed as active; . = no result given.
SMILES,EBV LMP1 NFkB,TRPM1 prom inh,Peg3 prom inh,TROY signal inh,TWEAK-Fn14 inh,Shn3 inh set2
Cc1ccc(-c2cc(-c3ccc(C)cc3)[n+](-c3ccc(C(=O)[O-])cc3)c(-c3ccc(C)cc3)c2)cc1,-1,12,-8,-7,1,-19
CCOC(=O)c1c(N)n(CCN2CCCCC2)c2nc3ccccc3nc12,-7,9,21,3,-11,25
Cc1ccc(Cn2cc(C=O)c3ccccc32)cc1,36,-2,63*,30,38,16
C=Cn1ccnc1P(=S)(c1ccccc1)c1nccn1C=C,-8,-5,12,-3,23,-26
CCOC(=O)c1ccccc1C(=O)OCC,-2,9,-2,4,-13,-17
CCCCn1c(NS(=O)(=O)c2ccccc2)c(C(=O)OCC)c2nc3ccccc3nc21,4,15,18,69*,80*,19
C[C@@H]1CN(C2CCC(C#N)(c3ccc(F)cc3)CC2)CC[C@]1(C(=O)O)c1ccccc1 (some centres not stated),79*,5,-1,0,1,6
CCOC(=O)C1CCN(C(C)C(=O)c2c[nH]c3ccccc23)CC1 (configuration not stated),1,16,5,-35,6,17
C=CC[C@@H](CC/C=C/C=C/CC/C=C\[C@@H]1CSC([C@@H]2C[C@@H]2C)=N1)OC,14,67*,-10,19,11,14
Cn1cccc1CN1CCN(C(=O)COc2ccccc2)CC1,9,-15,-1,9,4,-20
C=C1C(=O)OC2CC3(C)OC3CCC(C)=CC(OC(C)=O)C12 (configuration not stated),55*,70*,95*,52*,76*,2
CCN(CC)c1ccc(CNCCc2ccc(F)cc2)cc1,-20,0,64*,-5,-2,16
COc1ccc(-n2nnnc2C(c2ccccc2)N2CCC(n3c(=O)[nH]c4ccccc43)CC2)cc1 (configuration not stated),.,.,64*,23,43,2
COc1ccc(NC(=O)c2cc([N+](=O)[O-])ccc2N2CCNCC2)cc1,5,3,6,-13,-21,12
CSc1cccc(NP2(=O)OCC(C)([N+](=O)[O-])CO2)c1 (configuration not stated),62*,-4,-3,-2,25,61
Fc1ccccc1CNC1CN2CCC1CC2 (configuration not stated),-6,4,0,10,-11,5
CCOC(=O)[C@]12Cc3cc(OC)ccc3[C@H]1N(C1CCCCC1)C(=O)c1ccccc12,.,.,.,48,66*,.
C#C[C@]1(O)CC[C@H]2[C@@H]3CCC4=CC(=O)CC[C@]4(C)[C@H]3CC[C@@]21C,81*,-11,3,6,-11,6
O=C1/C(=C/c2ccccc2)C[C@@]2(O)[C@H]3Cc4ccc(O)c5c4[C@@]2(CCN3CC2CC2)C1O5 (some centres not stated),20,109*,100*,64*,91*,95*
CC(C)CN1CCN(Cc2ccc(C(F)(F)F)cc2)CC1CCO (configuration not stated),-4,1,1,8,5,-2
CCCCCCOc1ccc(CN2CCN(C)CC2)cc1,33,-19,-139,65*,61*,-3
CC12CC[C@H]3[C@@H](CCC4(O)C[C@H](O)CCC34/C=N/NC(=O)c3ccccc3Cl)C1(O)CCC2C1=CC(=O)OC1 (some centres not stated),-11,25,7,1,-29,-1
CCOc1ccc(-c2c(C)n(-c3ccc(OCC)cc3)c3[n+]2CCCCC3)cc1,35,76*,51*,57*,87*,88*
